# USP2a block: USP2a (human) protease inhibition | 330,000 tested, 0.01% active | USP2 core, Ub-CHOP2 coupled fluorogenic reporter, 485/531 | O75604 | Potency, µM (series often up to 38.3 µM), for inactives: top-dose activity change, negative = inhibition, usual class: inhibitors;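 note: potency is the fitted concentration of half-maximal effect; plate controls were DMSO wells for no effect and full inhibition by NEM control for full effect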
#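 USP2 core (10nM final) preincubated 30min RT with compound in 20mM Tris-HCl pH 8.0, 2mM CaCl2, 2mM beta-mercaptoethanol, 0.05% CHAPS; 25nM Ub-CHOP2 plus 25nM reporter substrate added, fluorescence (Ex485/Em531) read after 60min.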
# Six1-Eya2 blk: inhibitors of human Six1/Eya2 interaction. 360,000 tested, 0.56% active. AlphaScreen GST-Six1/His-Eya2 binding, biochemical; active compounds read low. activity change, % (no concentration beside the values); in the data active = activity change below about -65%; inconclusive = mostly about -30% to -63%
#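 Six1/Eya2 binding was read as AlphaScreen signal after compounds were pinned into GST-Six1 plus His-tagged Eya2 (5X stock 250/500 nM) in pH 8.0 Tris/NaCl/TCEP buffer, beads added, then incubated 1 h, 37 C, dark.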
# Eya2 phos inh: Eya2 (human) phosphatase inhibition | O00167 | recombinant Eya2, OMFP fluorescence dephosphorylation (OMFP is methylfluorescein phosphate) | Potency, µM (series often up to 76.9 µM), without a hit: at the top dose activity, negative = inhibition, usual class: inhibitors | 330,000 tested, 0.006% active; note: potency is the fitted concentration of half-maximal effect
# Target sequence (O00167 whole entry, looked up): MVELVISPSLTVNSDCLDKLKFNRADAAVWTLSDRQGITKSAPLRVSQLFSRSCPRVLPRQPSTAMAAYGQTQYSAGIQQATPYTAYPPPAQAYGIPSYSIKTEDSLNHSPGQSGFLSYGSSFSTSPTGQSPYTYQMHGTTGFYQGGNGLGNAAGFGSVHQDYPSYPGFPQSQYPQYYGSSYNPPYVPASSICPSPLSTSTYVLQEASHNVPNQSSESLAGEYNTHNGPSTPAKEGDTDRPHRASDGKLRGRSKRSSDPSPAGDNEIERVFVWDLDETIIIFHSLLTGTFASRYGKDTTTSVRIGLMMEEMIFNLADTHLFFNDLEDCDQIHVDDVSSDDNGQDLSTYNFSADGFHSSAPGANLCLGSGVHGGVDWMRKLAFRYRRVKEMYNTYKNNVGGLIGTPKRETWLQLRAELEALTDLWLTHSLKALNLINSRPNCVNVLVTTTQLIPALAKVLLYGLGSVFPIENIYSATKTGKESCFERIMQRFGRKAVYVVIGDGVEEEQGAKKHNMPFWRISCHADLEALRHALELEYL
#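 Eya2 protein (added as 0.2 uM solution) was preincubated with compound for 10 min at ambient temperature in 50 mM HEPES pH 7.5, 50 mM NaCl, 5 uM MgCl2, 0.05% BSA, 1 mM DTT. OMFP (added at 50 uM) then reacted 10 min; fluorescence read at 485/525 nm.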
# L3MBTL1 inh: blocks human L3MBTL1; 230,000 tested, 0.66% active; AlphaScreen L3MBTL1–H3K9me1 peptide binding; Q9Y468; Potency, µM (titrated, usually from 57.1 µM), inactives show at the top dose activity, negative = inhibition, usual class: inhibitors; AID 485360; note: potency is the fitted concentration of half-maximal effect; nearly all actives have a fitted effect of over 60% in size
#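 Read-out is AlphaScreen signal from streptavidin donor and nickel chelate acceptor beads (10 ug/mL final each) bridging L3MBTL1 (50 nM) and biotinylated K9-monomethylated H3(1-15) peptide (75 nM), after 30 min compound exposure at room temperature.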
# CtBP-E1A blk: CtBP/E1A binding inhibition; AID 651724; 340,000 tested, 0.49% active; activity change, % (concentration not given with the values); AlphaScreen GST-E1A/His-CtBP binding, 1536-well; active compounds read low; in the data active = activity change below about -65%; inconclusive = mostly about -30% to -63%
#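 Protein mix (5X: 125 nM each GST-E1A, His-CtBP) was incubated with pinned compound 2 h at 37 deg C in dark, in 50 mM Tris pH 8.0 buffer with 300 mM NaCl. Glutathione donor and nickel acceptor beads followed; AlphaScreen signal read after 1 h.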
# uPA generation: inhibitors of cell surface uPA generation; Potency, µM (series often up to 38.3 µM), inactives show at the top dose activity change, negative = inhibition, usual class: inhibitors; 330,000 tested, 0.31% active; cell surface uPA generation assay, qHTS; active = well fitted inhibition curve with a large enough effect; inconclusive = small, poorly fitted or top-dose-only effect; inactive = no such curve, though single readings can be large or run the other way; tested in mouse RAW 264.7 cells; note: potency is the fitted concentration of half-maximal effect; nearly all actives have a fitted effect of over 55% in size
# An asterisk follows results filed as active; ? = inconclusive; · = no result given; ! = repeats disagree. Rows were chosen to be rich in hits. Some 1.2% of all compounds tested hit in one or more screens of this group. Unless noted, calls come from the whole dose curve; as a rule, active = well fitted curve in the direction sought with a large enough effect; inconclusive = small, poorly fitted or top-dose-only effect, or another doubt; inactive = no such curve, though single readings can be large; an effect the other way counts as inactive or inconclusive. Unless noted, % is set by controls: 0 for no effect and ±100 for the full control effect.
SMILES,USP2a block,Six1-Eya2 blk,Eya2 phos inh,L3MBTL1 inh,CtBP-E1A blk,uPA generation
Cn1c(/N=C/c2c(O)ccc3ccccc23)nc2ccccc21,-2%,-2,6%,35µM*,-19,·
CC(=O)Oc1ccc(C(=O)OCC(=O)c2c(N)n(C)c(=O)n(C)c2=O)cc1OC(C)=O,15%,-83*,3%,-3%,-18,8%
CN1CCN(c2cc(N3CCN(C(=O)c4ccco4)CC3)c3c4c(onc24)-c2ccccc2C3=O)CC1,0%,?,10%,·,·,-7%
CN1CCN(CC(O)COc2ccc(C34CC5CC(CC(C5)C3)C4)cc2)CC1 (centres undefined),-6%,-5,-15%,-21%,0,10%
O=C(CSc1cccc2cccnc12)Nc1cc(C(=O)O)cc(C(=O)O)c1,-1%,?,6%,-4%,-83*,4%
Cc1ccc(-c2cc(Cc3ccc(N(C)C)cc3)c(=O)[nH]n2)cc1,-1%,-23,-4%,·,-28,-5%
C/C(=N\Nc1nc2ccccc2s1)c1cccs1,-7%,-11,-10%,-22%,-7,-11%
Cc1sc2ncnc(N/N=C/c3ccccc3O)c2c1C,0%,-86*,-19%,?,-88*,-8%
NC(c1csc(Nc2cc(Oc3ccccc3)ncn2)n1)c1ccccc1Cl (centres undefined),·,-26,·,·,?,·
O=C1/C(=C/c2ccco2)SC(=S)N1c1cccnc1,-10%,-71*,-19%,3.2µM*,-29,1%
Cc1cccc(C)c1NC(=O)CCCCCC1NC(=O)NC1C (centres undefined),-6%,16,5%,·,0,-3%
CCNc1ccc(Br)cc(C(=O)/C=C/c2c(Cl)cccc2Cl)c1=O,-1%,-12,-5%,8.9µM*,-3,-13%
COc1cc(/C=C/C(=O)OCC(=O)N2c3ccccc3CC2C)cc(OC)c1OC (centres undefined),2%,-7,-9%,-4%,·,10µM*
COc1ccc(N=C2NC(=O)/C(=C\C=C\c3ccco3)S2)cc1,-27%,-21,-10%,32µM*,-13,-5%
Cc1ccc(C(=O)c2c3ccc([N+](=O)[O-])cc3[n+]([O-])n2CCCC(N)=O)cc1,-1%,-1,18%,-1%,-7,?
COCCCNC(=S)NNC(=O)c1csc(C)n1,0%,-78*,9%,-4%,·,?
COC(C/C=C\[C@H](O)COCc1ccccc1)OC,·,-2,·,·,0,-3%
Clc1ccc(OCc2nc3ccccc3[nH]2)cc1,-2%,6,-5%,17%,-1,-8%
CCOC(=O)CNC(=O)c1c(C)nn(C)c1Cl,2%,3,-1%,19%,4,-4%
O=C(N/N=C/c1c(O)ccc2ccccc12)c1ccc[n+](CCO)c1,3%,-91*,-3%,35µM*,-90*,-1%
CC(CC(=O)NNC(=O)c1cccc(Cl)c1)c1ccccc1 (centres undefined),1%,-7,-7%,·,1,0%
CCCCC(C(=O)O)C(C)CC(=O)NNC(=O)c1ccco1 (centres undefined),4%,11,-9%,-27%,13,2%
CC(C)Sc1nc(-c2cccs2)nc2cc(Cl)ccc12,·,2,·,·,12,·
CCOC(=O)c1cnc(Nc2nc3ccccc3o2)nc1CN1CCN(C)CC1,4%,-87*,8%,-26%,-85*,-9%
Cc1nc2sccn2c(=O)c1S(=O)(=O)Nc1ccc(N2CCN(S(C)(=O)=O)CC2)cc1,-1%,0,16%,·,-3,-3%
Cc1cccc(NC2=C/C(=N/S(=O)(=O)c3cccs3)c3ccccc3C2=O)c1,0%,-23,-4%,1.6µM*,?,-9%
O=C(CSc1n[nH]c(=O)[nH]c1=O)N/N=C/c1ccccc1O,-2%,-80*,3%,2%,-77*,2%

# Compound activity: PubChem BioAssay, National Center for Advancing Translational Sciences (NCATS)
